Among all 39,000 compounds or so, about 220 (0.56%) showed activity. Many of the other results were omitted from the sample, so actives are more common in it than they were. Unmarked numbers belong to inactive results.
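Also: Wild-type cells incubated without shaking, value is the mean of two biological replicates.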

This test has as its system Escherichia coli K-12 BW25113. Nature of the test: relative growth (OD600 normalised to plate interquartile mean) (fraction); higher = less growth inhibition, active = 0.2 or less. The conditions noted are these: 50 µM; LB; incubation time: overnight (16-24 h).
Regarding `N[C@@H]1CN(c2c(F)cc3c(=O)c(C(=O)O)cn([C@@H]4C[C@@H]4F)c3c2Cl)CC12CC2`, the relative growth was 0.0347 (active). The result for `COc1ccc(Cc2nn[nH]n2)cc1` reads 1; that for `CON=C(C(=O)NC1C(=O)N2C(C(=O)O)=C(CSC(=O)c3ccco3)CSC12)c1csc(N)n1.Cl` (stereo unspecified), 0.0447 (active); that for `COc1ccc(C(=O)O)c(O)c1OC`, 1.03.

With `CCCCCOc1ccc(-c2ccc(-c3ccc(C(=O)N[C@H]4C[C@@H](O)[C@@H](O)NC(=O)[C@@H]5[C@@H](O)[C@@H](C)CN5C(=O)[C@H]([C@@H](C)O)NC(=O)[C@H]([C@H](O)[C@@H](O)c5ccc(O)cc5)NC(=O)[C@@H]5C[C@@H](O)CN5C(=O)[C@H]([C@@H](C)O)NC4=O)cc3)cc2)cc1`, the relative growth was 1.12. Regarding `COc1ccccc1-c1ccc2c(c1)O[C@H](CN(C)C(=O)c1ccncc1)[C@@H](C)CN([C@H](C)CO)S2(=O)=O`, the relative growth is 1.01. `C[C@@H]1CN([C@@H](C)CO)C(=O)c2cc(-c3cccc(C(=O)N(C)C)c3)cnc2O[C@H]1CN(C)C(=O)Cc1ccccn1`: the relative growth was 0.986. The result for `CON=C(C(=O)NC1C(=O)N2C(C(=O)OCOC(=O)C(C)(C)C)=C(C=Cc3scnc3C)CSC12)c1csc(N)n1` (stereo unspecified) reads 0.0492 (active); that for `C[C@@H]1CCCCO[C@H](CN(C)Cc2ccc(C(F)(F)F)cc2)[C@H](C)CN([C@@H](C)CO)C(=O)c2cc(NS(=O)(=O)c3ccc(Cl)cc3)ccc2O1`, 1.03. The result for `O=C1CN(N=Cc2ccc([N+](=O)[O-])o2)C(=O)N1` reads 0.0462 (active). The result for `COc1ccc(CN(C)C[C@H]2OCCCC[C@H](C)Oc3ccc(NC(=O)Nc4ccc(OC)cc4)cc3C(=O)N([C@@H](C)CO)C[C@H]2C)cc1` reads 0.901; that for `C[C@@H]1CCCCO[C@@H](CN(C)CC2CCCCC2)[C@@H](C)CN([C@H](C)CO)C(=O)c2cc(NS(=O)(=O)c3ccccc3)ccc2O1`, 0.975. Take `CC(=O)NCC1CN(c2ccc(N3CCOCC3)c(F)c2)C(=O)O1` (stereo unspecified): the relative growth is 0.701. `CN(C)C(=O)C[C@@H]1CC[C@@H]2[C@H](COC[C@H](O)CN2S(=O)(=O)c2ccccc2)O1`: the relative growth was 1.02.

In the case of `Cc1ccc(S(=O)(=O)O)cc1.NC1CCN(c2nc3c(cc2F)c(=O)c(C(=O)O)cn3-c2ccc(F)cc2F)C1.O` (stereo unspecified), the relative growth was 0.0925 (active). The result for `O=C(O)c1cn(C2CC2)c2cc(N3CCNCC3)c(F)cc2c1=O` reads 0.0478 (active). Consider `O=C(Cn1nnc2ccccc2c1=O)Nc1nnc[nH]1`, for which the relative growth was 0.982. The result for `O=C(C1CC1)N1CCN(c2ncccn2)CC1` reads 0.991; that for `O=C(NCC(F)(F)F)[C@@H]1[C@@H](CO)[C@@H]2Cn3c(cccc3=O)[C@@H]2N1C(=O)C1CCC1`, 1.

Consider `CC(=O)OCC1=C(C(=O)[O-])N2C(=O)C(NC(=O)CSc3ccncc3)C2SC1.[Na+]` (stereo unspecified), for which the relative growth was 0.797. Take `Cc1cn(C2CC(N=[N+]=[N-])C(CO)O2)c(=O)[nH]c1=O` (stereo unspecified): the relative growth was 0.0449 (active).

On to `O=C(C[C@@H]1C[C@H]2c3cc(NC(=O)Nc4ccc(C(F)(F)F)cc4)ccc3O[C@H]2[C@H](CO)O1)NCc1ccc(Cl)cc1`, for which the relative growth was 0.984. With `NS(=O)(=O)c1cc(-c2nn[nH]n2)c(NCc2cccs2)cc1Cl`, the relative growth is 0.965. Next, `COc1ccccc1CNC(=O)C[C@@H]1C[C@@H]2c3cc(NC(=O)NC4CCCC4)ccc3O[C@@H]2[C@H](CO)O1`: 0.983; `C[C@@H]1CN([C@H](C)CO)C(=O)c2cc(NC(=O)Nc3ccc(C(F)(F)F)cc3)ccc2O[C@H]1CN(C)Cc1ccc(C(F)(F)F)cc1`: 1.02; `COC(=O)c1cn(CC(=O)N2CCN(C)CC2)nn1`: 0.978. Take `COc1ccc(CN(C)C[C@@H]2Oc3c(NC(=O)Nc4ccc(C(F)(F)F)cc4)cccc3C(=O)N([C@@H](C)CO)C[C@H]2C)cc1`: the relative growth was 0.818. Next, `CCC1OC(=O)C(C)C(=O)C(C)C(OC2OC(C)CC(N(C)C)C2O)C(C)(OC)CC(C)C(=O)C(C)C2N(CCCCn3cnc(-c4cccnc4)c3)C(=O)OC12C` (stereo unspecified): 0.0499 (active); `COc1ccc(S(=O)(=O)Nc2ccc3c(c2)C(=O)N([C@@H](C)CO)C[C@H](C)[C@@H](CN(C)S(=O)(=O)c2cn(C)cn2)OCCCC[C@H](C)O3)cc1`: 0.994.

Take `O=C(O)c1ccc2c(c1)OCO2`: the relative growth was 0.853. The result for `Nc1nnc(-c2ccc([N+](=O)[O-])o2)o1` reads 0.258; that for `CC(C)(C)[S@](=O)N1Cc2cc(C(=O)N3CCCCC3)nc(-c3cccc(-c4ccc(C#N)cc4)c3)c2[C@@H]1CCO`, 1. The result for `CCC1OC(=O)C(C)C(OC2CC(C)(OC)C(O)C(C)O2)C(C)C(OC2OC(C)CC(N(C)C)C2O)C(C)(O)CC(C)C(=NOCOCCOC)C(C)C(O)C1(C)O` (stereo unspecified) reads 0.613; that for `C(=C\c1ccccc1)/CSc1ncnc2c1oc1ccccc12`, 1.02; that for `CN1C(=O)c2cc(NC(=O)c3cccs3)ccc2OC[C@@H]2O[C@H](CC(=O)NCCN3CCCCC3)CC[C@H]21`, 1.02.
